Pf Dd2 inh – qHTS Primary assay for Inhibitors of Plasmodium falciparum Dd2 growth in vitro | P. falciparum Dd2 growth, SYBR Green, 72 h | Potency, µM (series often up to 28.9 µM), for inactives: at the top dose activity, negative = inhibition, hits mostly inhibitors | hit rate 4.3% among 120,000 | AID 1347417, 2020; active = well fitted inhibition curve with a large enough effect;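 also: plate controls were DMSO vehicle for no effect and reference drug for full effect; nearly all actives have a fitted effect of over 65% in size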
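Readout: SYBR Green fluorescence, 485 nm excitation, 535 nm emission, after ~16 h lysis at 37C. Before that, Dd2-infected red cells (2.5% hematocrit) grew 72 h with compound, 29 uM top final concentration.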
Active calls of the source: *; [ ] = another dose, or the depositor's remark. Many of the other results were omitted from the sample, so hits are more common in it than they were. Potency is read from the fitted curve at half-maximal effect.

What do the screens show for `Cc1ccc(C(=O)N2C(C(=O)N3CCOCC3)COC23CCN(C(=O)c2ccc(F)cc2)CC3)cc1` (stereo not drawn)?
Pf Dd2 inh: -12.1%

How did COCCOc1ccc(C(=O)N[C@@H]2CN(C(=O)NCc3ccccc3)CCC[C@H]2O)cc1 do in these assays?
Pf Dd2 inh: 17.1%

Results for CCOC(=O)Cn1c(=O)n(CC2CCCO2)c2nc(-c3ccccc3Cl)nc(C(N)=O)c21 (stereo not drawn) ?
Pf Dd2 inh: 6.4%

Results for Cc1ccc(C)c(Nc2nn3c(=O)c4ccc(C(=O)NCCC5=CCCCC5)cc4nc3s2)c1 ?
Pf Dd2 inh: 10µM*

How did COCCN(C)C[C@@H]1CN(C(=O)c2cc3ccccc3n(C)c2=O)C[C@@H]1CO do in these assays?
Pf Dd2 inh: 11.0%

What do the screens show for `O=C(Nc1ccc(F)cc1)N1CCC(CCNC(=O)C2(c3ccccc3)CC2)CC1`?
Pf Dd2 inh: inactive

What do the screens show for `CC(C)c1nc2c(c(-c3ccc(O)cc3)n1)CN(C(=O)c1ccc(Cl)nc1)CC2`?
Pf Dd2 inh: inactive

What do the screens show for `COCCNC(=O)C[C@@H]1O[C@H](CNCc2cccc(Cl)c2)[C@@H](O)[C@H]1O`?
Pf Dd2 inh: 23.4%[44.1 µM]

What do the screens show for `O=C1CO[C@H]2CN(Cc3ccncc3)C[C@H]2N1Cc1ccc(F)cc1`?
Pf Dd2 inh: -5.2%[44.1 µM]

Results for CC(C)NC(=O)NC[C@H]1O[C@@H](CC(=O)N2CCN(c3ccc(F)cc3)CC2)[C@H](O)[C@@H]1O ?
Pf Dd2 inh: -7.9%

What do the screens show for `Cc1cn2nc(C(=O)NCc3cccc(C(F)(F)F)c3)cc2c(=O)[nH]1`?
Pf Dd2 inh: -18.7%

How did O=C(Cn1nc(-c2cccs2)ccc1=O)NC1CCCc2c1[nH]c1ccccc21 (stereo not drawn) do in these assays?
Pf Dd2 inh: 1.1%

What do the screens show for `O=C(C[C@@H]1CCNC[C@@H]1Cc1cc(-c2ccc(F)cc2)on1)NCc1ccc(F)cc1`?
Pf Dd2 inh: inactive

How did O=C(Nc1ccc2oc(-c3ccccc3F)nc2c1)c1ccccc1Cl do in these assays?
Pf Dd2 inh: 3.98µM*

How did COCCOCC(=O)N1CC(Oc2ccc(-c3noc(-c4ccccc4)n3)cc2)C1 do in these assays?
Pf Dd2 inh: -16.9%

Results for Cn1cc(C(=O)NCc2nnc3n2C(C(=O)NC2CC2)CC3)cn1 (stereo not drawn) ?
Pf Dd2 inh: 5.7%

Results for Cc1nn(C)c(C)c1CCN(C)C(=O)[C@H]1CN(Cc2ccccc2)C[C@H]1C(=O)O ?
Pf Dd2 inh: inactive

How did COCC(=O)Nc1ccc(-c2noc([C@@H]3CCCN3Cc3ccc(F)cc3)n2)cn1 do in these assays?
Pf Dd2 inh: -9.9%[44.1 µM]

What do the screens show for `COc1ccc(CNCC2(COc3cccnc3)C[C@@H](O)[C@@H](O)C2)cc1` (stereo partly drawn)?
Pf Dd2 inh: -16.7%[44.1 µM]

How did CCOC(=O)c1ccc(NC(=O)c2cc3c([nH]c2=O)CC(c2ccccc2)CC3=O)cc1 (stereo not drawn) do in these assays?
Pf Dd2 inh: -9.7%

How did CCOC(=O)Cn1c(=O)n(-c2ccccc2OC)c2nc(-c3ccccc3F)nc(C(N)=O)c21 do in these assays?
Pf Dd2 inh: -29.8%

How did O=C(Cn1ncc2c3ccccc3n(Cc3ccccc3F)c2c1=O)NCCCc1ccccc1 do in these assays?
Pf Dd2 inh: 3.6%

Results for OCC(O)CNc1nccc(C2(c3ccccc3Cl)CCNCC2)n1 (stereo not drawn) ?
Pf Dd2 inh: -14.1%

How did Cc1nc(N2CCCCC2)n(CC(=O)Nc2cccc(F)c2)c(=O)c1C do in these assays?
Pf Dd2 inh: 3.98µM*

Results for Cc1cnc(-c2ccccc2)n1CCNC(=O)c1cn(C)cn1 ?
Pf Dd2 inh: -1.5%

What do the screens show for `COc1ccc(Nc2oc(-c3ccc(COc4ccccc4C)o3)nc2C#N)cc1`?
Pf Dd2 inh: 11.2µM*

Results for O=C(Nc1cccc(Cl)c1)N1CCOC(CN(CC2CC2)C(=O)c2cccc(F)c2)C1 (stereo not drawn) ?
Pf Dd2 inh: 4.47µM*

How did COc1ccc(NC(=O)Cn2c(SCc3cc(C)ccc3C)nc3ccncc32)c(OC)c1OC do in these assays?
Pf Dd2 inh: -16.8%

What do the screens show for `O=C(c1cccc(F)c1)N1CCN(c2cc(-c3ccc(Cl)cc3)[nH]n2)CC1`?
Pf Dd2 inh: inactive

What do the screens show for `NCCc1cccc(CN2CCC(OCc3ccccc3)CC2)c1`?
Pf Dd2 inh: 4.47µM*

What do the screens show for `COc1ccccc1-c1cc(C(=O)NCc2cccnc2)nn2cccc12`?
Pf Dd2 inh: -12.1%

Results for Cc1ccc(S(=O)(=O)c2cn(C)c3cc(N4CCCCC4)c(F)cc3c2=O)cc1 ?
Pf Dd2 inh: -26.6%

Results for COCCN1C(=O)C(CC(=O)NCCc2ccccc2)=C2CCCCC21 (stereo not drawn) ?
Pf Dd2 inh: -8.5%

How did CCC(Sc1nc2ccccc2c2nc(CCc3c(C)n[nH]c3C)nn12)C(=O)Nc1ccc(F)cc1 (stereo not drawn) do in these assays?
Pf Dd2 inh: 7.94µM*

Results for CCCNC(=O)N1CCOc2ccc(CN3CCc4ccccc4C3)cc2C1 ?
Pf Dd2 inh: -15.3%

Results for COc1ccc(Cl)cc1NC(=O)CSC1=Nc2ccccc2C2=NC(CCC(=O)NCc3ccc(F)cc3)C(=O)N12 (stereo not drawn) ?
Pf Dd2 inh: -22.8%

How did COc1ccc(OCc2nc(C)c(CCO)c(=O)n2CC(=O)NCc2cccs2)cc1 do in these assays?
Pf Dd2 inh: -20.9%

How did CCn1cc(S(=O)(=O)N2CCCCC2c2nc(-c3ccncc3)n[nH]2)cn1 (stereo not drawn) do in these assays?
Pf Dd2 inh: -9.7%

Results for CCOC(=O)c1ccc(NC(=O)CC2C(=O)N(c3ccc(C)cc3)C(=O)N2C2CCCCC2)cc1 (stereo not drawn) ?
Pf Dd2 inh: 15.1%

What do the screens show for `COc1cccc(-c2cc(C(=O)N[C@@H](C)C(N)=O)[nH]n2)c1`?
Pf Dd2 inh: -15.1%

Results for Cc1nc(-c2ccc(Cl)cc2)n(Cc2ccc(F)cc2F)c(=O)c1CCO ?
Pf Dd2 inh: inactive

Results for O=C(NCCC1=CCCCC1)C1CCN(c2cnc3nccnc3c2)CC1 ?
Pf Dd2 inh: -9.2%

Results for COC(=O)c1ccc2nc(C[C@@H]3C[C@@H](C(C)C)[C@H](CNC(=O)c4cnccn4)C=C3C)[nH]c2c1 ?
Pf Dd2 inh: -5.5%

Results for O=C(O)C[C@@H]1CCN(C(=O)C2CC2)C[C@@H]1CCN1CCN(c2ccc(F)cc2)CC1 ?
Pf Dd2 inh: -1.2%[44.1 µM]

How did COc1ccc(C(=O)c2sc(Nc3cc(Cl)ccc3C)nc2N)cc1OC do in these assays?
Pf Dd2 inh: 53.5%

What do the screens show for `COCCN1C(=O)[C@@H]2C[C@@H](CN2Cc2cccc(OC)c2)Oc2ccccc21`?
Pf Dd2 inh: 10µM*

Results for Cc1ccc(Cl)cc1N1CCN(C(=O)c2ccc(CS(=O)(=O)c3ccccc3C)o2)CC1 ?
Pf Dd2 inh: -21.4%

How did O=C([C@@H]1C[C@H](Oc2ccccc2)CN1C(=O)Cc1cccc(F)c1)N1CCOCC1 do in these assays?
Pf Dd2 inh: 8.3%

Results for COc1ccc(CNc2nc(SCc3ccccc3Cl)nc3ccccc23)cc1 ?
Pf Dd2 inh: inactive

What do the screens show for `C[C@@H]1CCC[C@H](C)N1CC(=O)N1CCn2nc(Cc3ccccc3)cc2C1`?
Pf Dd2 inh: 11.2µM*

Results for COCCNc1ncccc1-c1noc([C@@H]2CCCN2Cc2ccccc2OC)n1 ?
Pf Dd2 inh: 7.94µM*

How did CCNC(=O)N1CCCCCCNC(=O)[C@@H]2CCC[C@@H]21 do in these assays?
Pf Dd2 inh: 27.3%

What do the screens show for `O=C(C1CCCN(C2CCN(Cc3ccc4c(c3)OCO4)CC2)C1)N1CCOCC1` (stereo not drawn)?
Pf Dd2 inh: -6.9%

What do the screens show for `CCc1nc2c(NC(=O)NCc3ccc(OC)cc3)cccn2n1`?
Pf Dd2 inh: inactive

Results for O=C(O)CC1(CC(=O)N2CC[C@H]3NC(=O)N(c4ccc(F)cc4)C(=O)[C@H]32)CCCC1 ?
Pf Dd2 inh: -3.2%[44.1 µM]

How did CCC1(CO)CCCN(S(=O)(=O)c2ccc3c(c2)OCCO3)C1 (stereo not drawn) do in these assays?
Pf Dd2 inh: -11.2%
